# SW480 rereplic = A quantitative high throughput screen for small molecules that induce DNA re-replication in SW480 colon adenocarcinoma cells | SW480 DNA re-replication, Hoechst DNA content imaging, 48 h | Potency, µM (doses to about 46.1 µM), for the others: at the top dose re-replication activation, most hits filed as activators | 1.8% of 340,000 active | AID 624297, 2012; also: potency is read from the fitted curve at half-maximal effect; % of control where 0% means no effect; nearly all actives have a fitted effect of over 55% in size
#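 DNA re-replication was detected as more nuclei of elevated Hoechst intensity after 48 hr exposure to compound (23 nL pinned per well of 250 cells).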
# KB-3-1 tox = qHTS assay for MDR1-selective chemotherapeutics: Primary screen using the parental adenocarcinoma cell KB-3-1 | KB-3-1 viability, CellTiter-Glo ATP luminescence, 72 h | Potency, µM (highest dose often 46.1 µM), actives largely listed as cytotoxic | 1.4% of 400,000 active | AID 1347075, 2019; also: potency is read from the fitted curve at half-maximal effect; % is scaled to controls: 0 for no effect and ±100 for the full control effect; nearly all actives have a fitted effect of over 60% in size
#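 Here the drug-naive KB-3-1 line serves as comparator for MDR sub-line selectivity; cells received compound titrations, 72 h at 37 °C, then CellTiter-Glo readout.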
# KCNH2 WT inh = qHTS for Inhibitors of KCHN2 3.1: Wildtype qHTS; AID 720551, 2013; activity change, % at 1.84 µM; U2OS, BacMam KCNH2, thallium flux FluxOr; hits give low values; 0.37% of 340,000 active;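 active = maximum activity change below -70%; inconclusive = maximum activity change between -70% and -50%; inactive = maximum activity change above -50%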; also: % is scaled to controls: 0 for no effect and ±100 for the full control effect
# Target sequence (Q12809 whole entry, looked up): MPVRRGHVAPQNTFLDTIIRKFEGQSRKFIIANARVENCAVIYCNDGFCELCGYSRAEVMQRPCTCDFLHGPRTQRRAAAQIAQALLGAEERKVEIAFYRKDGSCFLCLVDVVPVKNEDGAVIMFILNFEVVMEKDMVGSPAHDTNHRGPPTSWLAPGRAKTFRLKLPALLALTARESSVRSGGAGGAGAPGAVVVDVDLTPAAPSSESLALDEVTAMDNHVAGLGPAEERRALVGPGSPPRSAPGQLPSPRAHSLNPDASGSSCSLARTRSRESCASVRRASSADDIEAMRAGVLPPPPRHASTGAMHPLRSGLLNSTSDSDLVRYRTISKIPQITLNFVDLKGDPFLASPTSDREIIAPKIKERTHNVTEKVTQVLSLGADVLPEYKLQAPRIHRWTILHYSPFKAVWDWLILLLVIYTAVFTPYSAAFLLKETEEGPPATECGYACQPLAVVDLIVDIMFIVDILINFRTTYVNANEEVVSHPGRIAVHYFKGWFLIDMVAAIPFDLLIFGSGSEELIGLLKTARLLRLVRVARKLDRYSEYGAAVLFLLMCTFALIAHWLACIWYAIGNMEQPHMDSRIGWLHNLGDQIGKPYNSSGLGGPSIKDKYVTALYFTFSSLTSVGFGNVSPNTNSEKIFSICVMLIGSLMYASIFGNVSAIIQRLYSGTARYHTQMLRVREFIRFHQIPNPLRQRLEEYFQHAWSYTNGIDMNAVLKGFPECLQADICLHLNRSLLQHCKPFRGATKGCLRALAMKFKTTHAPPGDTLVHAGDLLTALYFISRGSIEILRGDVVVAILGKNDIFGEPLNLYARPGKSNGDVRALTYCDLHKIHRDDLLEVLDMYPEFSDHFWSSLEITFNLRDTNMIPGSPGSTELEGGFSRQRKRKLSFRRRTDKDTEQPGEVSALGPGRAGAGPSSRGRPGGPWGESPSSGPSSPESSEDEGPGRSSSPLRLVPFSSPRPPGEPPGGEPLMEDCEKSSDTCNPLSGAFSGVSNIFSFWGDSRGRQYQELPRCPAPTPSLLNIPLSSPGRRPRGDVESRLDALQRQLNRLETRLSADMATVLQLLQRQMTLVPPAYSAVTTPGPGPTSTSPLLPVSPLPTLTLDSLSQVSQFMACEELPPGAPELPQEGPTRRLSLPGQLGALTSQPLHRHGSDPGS
#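 U2OS cells were transduced with wild-type KCNH2 virus (2.03 x 10^8 / mL) for 4 h at room temperature, then cultured overnight at 37 C. Thallium flux was read with FluxOr dye. Rate constants were normalized to DMSO controls.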
# MCF10A rerep = A quantitative high throughput screen for small molecules that induce DNA re-replication in MCF 10a normal breast cells; MCF 10A DNA re-replication, Hoechst nuclear intensity, 48 h; Potency, µM (top dose mostly 46.1 µM), without a hit: top-dose activity, positive = re-replication, actives largely listed as activators; 2.9% of 350,000 active; AID 624296, 2012; also: potency is read from the fitted curve at half-maximal effect; % of control where 0% means no effect; nearly all actives have a fitted effect of over 50% in size
# KCNH2 3.1 block = qHTS for Inhibitors of KCHN2 3.1: Mutant qHTS; Potassium voltage-gated channel subfamily H member 2, brain isoform KCNH2 3.1 (human); U2OS KCNH2 3.1, thallium flux FluxOr; hits give low values; activity change, % (tested at about 1.8 µM); 0.95% of 340,000 active; AID 720553, 2013;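 active = maximum activity change below -70%; inconclusive = maximum activity change from -70% to -50%; inactive = maximum activity change above -50%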;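 also: thallium influx rate constant from kinetic fluorescence after stimulation buffer; % is scaled to controls: 0 for no effect and ±100 for the full control effect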
#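 Thallium flux read-out: FluxOr dye with Red40 quencher in HBSS/HEPES, 45 min at RT. Rate constants from kinetic reads were normalized to positive and negative DMSO controls. Cells: U2OS virally expressing the 3.1 isoform.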
# KB-V1 cytotox = qHTS assay for MDR1-selective chemotherapeutics: Primary screen using the drug-selected MDR subline cells KB-V1 | KB-V1 MDR cells viability, CellTiter-Glo, 72 h | Potency, µM (doses to about 46.1 µM), usual class: cytotoxic | 3.4% of 400,000 active | AID 1347076, 2019; also: potency is read from the fitted curve at half-maximal effect; % is scaled to controls: 0 for no effect and ±100 for the full control effect; nearly all actives have a fitted effect of over 60% in size
#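 Readout: CellTiter-Glo luminescence, 10 min after addition. Cells: KB-V1 MDR subline, 72 h at 37 degrees C with compound. Analysis: corrected, normalized data fitted to concentration-effect curves.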
# Starred values were filed as active, the others as inactive; i = inactive; ? = inconclusive; / = no result shown; ! = a repeat was not active. A selection: hits, their analogues and other compounds. The true share with any hit is near 7.6%. Unless noted, calls follow the shape of the dose curve; as a rule, active = well fitted curve in the direction sought with a large enough effect; inconclusive = small, poorly fitted or top-dose-only effect, or another doubt; inactive = no such curve, though single readings can be large; an effect the other way counts as inactive or inconclusive.
SMILES,SW480 rereplic,KB-3-1 tox,KCNH2 WT inh,MCF10A rerep,KCNH2 3.1 block,KB-V1 cytotox
O=C(c1ccccc1)c1nn(-c2ccc(Cl)cc2)c(=O)cc1C(F)(F)F,?,?,-16.9,11.6µM*,8.8,18.4µM*
CC(/C=C/c1ccc(OCc2ccccc2)cc1)=N\O,0.0%,i,-2.8,22.2%,16.0,i
CCOc1ccc(-n2c(C)nc3cc(C(=O)NCCN4CCOCC4)ccc32)cc1,-7.5%,i,-12.8,-12.5%,11.5,i
COc1cccc(CC(O)CC2c3c(cc4c(c3OC)OCO4)CCN2C)c1 (stereo unspecified),?,i,33.9,2.3%,-70.7*,i
O=C(CCC(=O)OCc1ccc(Br)cc1)Nc1ccccc1,-4.3%,i,-2.8,0.5%,-2.6,i
COc1ccccc1C(=O)NNC(=S)NC(=O)c1sc2ccccc2c1Cl,?,i,-7.9,?,6.9,i
Cc1nn(Cc2c(Cl)cccc2Cl)c(C)c1NC(=O)c1cc(C(C)C)on1,8.4%,?,-4.1,?,10.3,?
CN(C)CCNC(=O)c1ccc2c(c1)N(Cc1c(F)cccc1Cl)C(=O)c1ccccc1S2,/,i,/,/,/,?
CC(=O)c1cccc(N(C(=O)c2ccco2)C(C(=O)NC2CCCCC2)c2ccc(C)o2)c1 (stereo unspecified),-0.8%,i,-6.5,-1.8%,-21.6,?
Cc1ccc(-c2nc3cnccn3c2Nc2ccccc2)o1,?,i,-7.8,23.1µM*,-0.5,?
CCCOc1ccc(C2C(=O)N(C3CCCCC3)CC(=O)N2C2CCCCC2)cc1OC (stereo unspecified),/,i,/,/,/,i
Cc1ccc(C(=O)/C=C/c2ccc3ncccc3c2)cc1,?,i,-10.3,18.4µM*,-12.9,i
Cc1occc1C(=O)NNC(=S)Nc1ccccc1,-0.4%,i,-5.0,3.2%,-6.0,i
CC(C)c1ccc(NC(=S)NN(c2ccccc2)c2ccccc2)cc1,?,i,-8.7,?,-26.3,20.6µM*
O=C(CCc1ccc(S(=O)(=O)NCCc2ccccc2)cc1)Nc1ccc2c(c1)OCCO2,?,i,-2.1,?,2.6,20.6µM*
Cc1csc(NC(=O)Cc2coc3cc(C)c(C(C)C)cc23)n1,?,?,-2.9,?,-4.2,?
Cc1ccc(C)c(OCC(=O)NNC(=O)CCN2CCN(c3ccccc3)CC2)c1,4.5%,i,-1.5,-2.2%,24.0,20.6µM*
Cc1c(Cl)cccc1NS(=O)(=O)c1ccccc1,0.8%,i,9.5,27.2%,-4.0,18.4µM*
OC(COc1c(F)cc(Br)cc1F)CN1CCOCC1 (stereo unspecified),-4.4%,i,-9.2,-18.8%,-8.4,i
Cc1cccc(NC(=O)N2CCC(c3nc4ccccc4o3)CC2)c1,-8.2%,i,-38.6,-10.2%,-5.1,18.4µM*
O=C1C=CC(=C(c2ccc(O)cc2)c2ccc(O)cc2)C=C1,?,5.8µM*,-3.8,6.51µM*,5.2,?
COc1cc(CNCc2ccccn2)ccc1OCC(=O)NC(C)(C)C,-6.8%,i,-15.8,0.4%,-9.5,20.6µM*
NNC(=O)c1[nH]c2ccccc2c1-c1ccccc1,9.2µM*,?,-4.5,?,3.9,i
Cc1ccc(C)c(S(=O)(=O)N2CCCCC2CCNC(=O)C(=O)NCc2ccccn2)c1 (stereo unspecified),-8.8%,i,9.2,3.4%,7.0,?
CCOC(=O)c1c(S(=O)(=O)NCC(=O)Nc2ccc(F)cc2)c(C)n(C)c1C,7.8%,i,-0.8,-0.7%,-4.9,i
SMILES,SW480 rereplic,KB-3-1 tox,KCNH2 WT inh,MCF10A rerep,KCNH2 3.1 block,KB-V1 cytotox
O=C(CN(c1cccc([N+](=O)[O-])c1)S(=O)(=O)c1ccccc1)NCc1ccccc1,-2.4%,i,14.9,14.0%,-13.2,5.8µM*
COc1ccccc1Cc1c(-c2ccc(C)cc2)nc2ccc(Br)cn12,/,i,/,/,/,i
O=[N+]([O-])c1ccccc1C=NN1CCCCCC1,3.1%,i,-0.6,2.1%,6.7,i
Cc1ccccc1C(=O)Nc1ccnn1C1CCN(C(C)Cc2ccccc2F)CC1 (stereo unspecified),-3.3%,i,2.5,1.2%,-75.8*,i
CCOC(=O)c1cc2c(=O)n3cccc(C)c3nc2n(Cc2ccco2)c1=NC(=O)c1ccccc1,?,i,-9.0,8.2µM*,-8.4,?
c1ccc(-c2nnc3sc(CN4CCC5(CC4)OCCO5)cn23)cc1,-2.1%,i,-36.6,-2.9%,-8.0,20.6µM*
O=C(c1cccc(Cl)c1)c1nn(-c2ccccc2)c(=O)cc1C(F)(F)F,-5.0%,?,-3.7,-6.3%,0.2,23.1µM*
COc1ccc(NC(=O)NCCN2CCN(c3cccc(Cl)c3)CC2)cc1,-7.3%,i,0.3,16.6%,-42.7,i
CC(C)C[C@H](NC(=O)c1nc[nH]c1C(=O)NCC(=O)OCc1ccccc1)C(=O)OCc1ccccc1,-10.6%,i,-120.5*,1.7%,-2.9,?
Cc1nc(Nc2ncc(C(=O)Nc3c(C)cccc3Cl)s2)cc(N2CCN(CCO)CC2)n1,16.8µM*,?,/,18.8µM*,/,i
CCOC(=O)N1CCN(C(=O)COC(=O)C2CCN(S(=O)(=O)c3c(C)c(C)cc(C)c3C)CC2)CC1,-5.0%,i,-9.7,7.8%,-15.5,i
Cc1ccc(C#N)c(SCc2cc3c(cc2Cl)OCO3)n1,14.0%,i,-46.7,0.5%,19.6,i
CCC(CO)Oc1cc(NCc2ccccc2)c2ncn(C(C)C)c2c1 (stereo unspecified),13.1%,i,7.2,-2.7%,-16.4,i
CCCN(CCC)c1ccc(/C=C/c2sc3ccccc3[n+]2CCCCI)cc1,/,i,/,/,/,i
COc1cc2c(cc1OC)C(c1ccc(-c3ccc(Cl)cc3Cl)o1)=NCC2,?,23.1µM*,-4.1,?,-114.7*,2.59µM*
Cc1ccc(-c2cc(C(=O)N(Cc3ccccc3)Cc3ccco3)no2)cc1F,/,i,/,/,/,i
CN(C(=O)COC(=O)c1cc(S(=O)(=O)N2CCOCC2)ccc1F)C1CCS(=O)(=O)C1 (stereo unspecified),-6.0%,i,3.1,14.9%,3.4,i
